Results as given in publication PMC10812921, “Transcriptional Coactivator BOB1 (OBF1, OCA-B) Modulates the Specificity of DNA Recognition by the POU-Domain Factors OCT1 and OCT2 in a Monomeric Configuration”.

Columns and labels:
POU1 (OCT1 POU domain) = POU1 (OCT1 POU domain) (human, UniProt P14859 260-458); assay: EMSA-SELEX-seq; no BOB1; 20 mM Tris-HCl pH 7.6, 140 mM NaCl, 10% glycerol, 0.5 mM EDTA, 0.05% Triton X-100, 0.1 mg/mL BSA, 0.1 mg/mL poly(dI-dC), 5 mM DTT, room temperature, 20 min; high values mean tight binding; conditions: protein: recombinant; dsDNA, one strand shown
In short: (§1)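 Tagged POU-domain proteins were produced in E. coli BL21, purified under denaturing conditions and renatured before use. They were mixed at 30 ng with 300 ng of a PCR-amplified double-stranded random 35-nt library, with or without 28 ng coactivator protein, in 20 μL Tris–HCl pH 7.6 binding buffer, incubating 20 min at RT. Complexes cut from native 6% PAGE were eluted and PCR-amplified over four rounds, then sequenced by Illumina, with binding preference taken as the percentage of sequenced 8-mers matching a motif pattern.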

POU2 (OCT2 POU domain) = biological target: T1, POU2 (OCT2 POU domain) (human, UniProt P09086 175-386); assay: as above; conditions: protein: recombinant; dsDNA, one strand shown
T1 sequence: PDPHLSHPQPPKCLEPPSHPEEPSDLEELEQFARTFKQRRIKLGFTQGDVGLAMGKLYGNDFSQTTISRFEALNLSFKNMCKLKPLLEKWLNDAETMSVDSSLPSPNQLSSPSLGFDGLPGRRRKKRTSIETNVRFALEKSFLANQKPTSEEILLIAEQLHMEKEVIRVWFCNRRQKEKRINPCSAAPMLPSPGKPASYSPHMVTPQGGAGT
In short: as §1

[1] = biological target: POU1 (OCT1 POU domain);BOB1 (OBF1, OCA-B) (human;human, UniProt P14859;Q16633 260-458;1-256, |); assay: EMSA-SELEX-seq; with BOB1 (ternary complex band); 20 mM Tris-HCl pH 7.6, 140 mM NaCl, 10% glycerol, 0.5 mM EDTA, 0.05% Triton X-100, 0.1 mg/mL BSA, 0.1 mg/mL poly(dI-dC), 5 mM DTT, room temperature, 20 min; high values mean tight binding; conditions: protein: recombinant;recombinant; copies: 1;1; dsDNA, one strand shown
In short: as §1

[2] = biological target: T2, POU2 (OCT2 POU domain);BOB1 (OBF1, OCA-B) (human;human, UniProt P09086;Q16633 175-386;1-256, |); assay: as above; conditions: protein: recombinant;recombinant; copies: 1;1; dsDNA, one strand shown
T2 sequence 1: T1 sequence
T2 sequence 2: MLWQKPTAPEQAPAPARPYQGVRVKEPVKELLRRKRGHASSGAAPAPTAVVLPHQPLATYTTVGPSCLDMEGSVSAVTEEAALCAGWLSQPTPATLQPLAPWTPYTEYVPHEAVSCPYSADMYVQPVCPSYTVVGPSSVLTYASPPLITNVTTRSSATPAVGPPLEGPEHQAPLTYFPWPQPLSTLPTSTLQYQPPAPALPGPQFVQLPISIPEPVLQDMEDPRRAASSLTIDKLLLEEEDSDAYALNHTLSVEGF
In short: as §1

Chain of POU1 (OCT1 POU domain) (P14859 260-458): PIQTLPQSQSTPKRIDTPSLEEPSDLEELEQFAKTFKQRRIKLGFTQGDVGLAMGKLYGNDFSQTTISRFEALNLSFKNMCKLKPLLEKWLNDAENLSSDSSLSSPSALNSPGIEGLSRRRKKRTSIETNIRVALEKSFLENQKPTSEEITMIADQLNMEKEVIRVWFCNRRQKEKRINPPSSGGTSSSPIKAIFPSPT

Sequence	binding signal (POU1 (OCT1 POU domain))	binding signal (POU2 (OCT2 POU domain))	binding signal [1]	binding signal [2]
AGGAAAAT	0.287 % of ANNNNAAN 8-mers	0.2 % of ANNNNAAN 8-mers	0.507 % of ANNNNAAN 8-mers	0.347 % of ANNNNAAN 8-mers
AGAAAAAG	0.0534 % of ANNNNAAN 8-mers	0.0581 % of ANNNNAAN 8-mers	0.0468 % of ANNNNAAN 8-mers	0.0421 % of ANNNNAAN 8-mers
ATCGAAAG	0.0294 % of ANNNNAAN 8-mers	0.0288 % of ANNNNAAN 8-mers	0.0379 % of ANNNNAAN 8-mers	0.0272 % of ANNNNAAN 8-mers
AAAGGAAT	0.0953 % of ANNNNAAN 8-mers	0.124 % of ANNNNAAN 8-mers	0.0901 % of ANNNNAAN 8-mers	0.0925 % of ANNNNAAN 8-mers
AGATTAAC	0.0885 % of ANNNNAAN 8-mers	0.0863 % of ANNNNAAN 8-mers	0.0414 % of ANNNNAAN 8-mers	0.0495 % of ANNNNAAN 8-mers
ACTCTAAA	0.0271 % of ANNNNAAN 8-mers	0.0299 % of ANNNNAAN 8-mers	0.0285 % of ANNNNAAN 8-mers	0.0248 % of ANNNNAAN 8-mers
AGATTAAT	0.147 % of ANNNNAAN 8-mers	0.207 % of ANNNNAAN 8-mers	0.0901 % of ANNNNAAN 8-mers	0.106 % of ANNNNAAN 8-mers
ACTACAAG	0.0194 % of ANNNNAAN 8-mers	0.0201 % of ANNNNAAN 8-mers	0.0183 % of ANNNNAAN 8-mers	0.0231 % of ANNNNAAN 8-mers
AAGCAAAG	0.0847 % of ANNNNAAN 8-mers	0.0501 % of ANNNNAAN 8-mers	0.125 % of ANNNNAAN 8-mers	0.0537 % of ANNNNAAN 8-mers
AGGATAAT	0.168 % of ANNNNAAN 8-mers	0.209 % of ANNNNAAN 8-mers	0.0952 % of ANNNNAAN 8-mers	0.106 % of ANNNNAAN 8-mers
ACGAGAAC	0.0179 % of ANNNNAAN 8-mers	0.0178 % of ANNNNAAN 8-mers	0.0156 % of ANNNNAAN 8-mers	0.0165 % of ANNNNAAN 8-mers
ACATGAAG	0.0378 % of ANNNNAAN 8-mers	0.0449 % of ANNNNAAN 8-mers	0.03 % of ANNNNAAN 8-mers	0.0355 % of ANNNNAAN 8-mers
AATGGAAG	0.101 % of ANNNNAAN 8-mers	0.076 % of ANNNNAAN 8-mers	0.0644 % of ANNNNAAN 8-mers	0.0792 % of ANNNNAAN 8-mers
AATCCAAT	0.0507 % of ANNNNAAN 8-mers	0.0552 % of ANNNNAAN 8-mers	0.0605 % of ANNNNAAN 8-mers	0.0504 % of ANNNNAAN 8-mers
AGTCGAAC	0.0221 % of ANNNNAAN 8-mers	0.0224 % of ANNNNAAN 8-mers	0.0199 % of ANNNNAAN 8-mers	0.0239 % of ANNNNAAN 8-mers
ATTGCAAA	0.202 % of ANNNNAAN 8-mers	0.167 % of ANNNNAAN 8-mers	0.322 % of ANNNNAAN 8-mers	0.324 % of ANNNNAAN 8-mers
ATGGCAAC	0.0263 % of ANNNNAAN 8-mers	0.0219 % of ANNNNAAN 8-mers	0.0297 % of ANNNNAAN 8-mers	0.0264 % of ANNNNAAN 8-mers
ATGAAAAA	0.149 % of ANNNNAAN 8-mers	0.123 % of ANNNNAAN 8-mers	0.204 % of ANNNNAAN 8-mers	0.121 % of ANNNNAAN 8-mers
ACGCGAAT	0.0389 % of ANNNNAAN 8-mers	0.0512 % of ANNNNAAN 8-mers	0.0336 % of ANNNNAAN 8-mers	0.0371 % of ANNNNAAN 8-mers
AGCGGAAG	0.0202 % of ANNNNAAN 8-mers	0.0196 % of ANNNNAAN 8-mers	0.0215 % of ANNNNAAN 8-mers	0.0173 % of ANNNNAAN 8-mers
ACGCCAAT	0.0137 % of ANNNNAAN 8-mers	0.0184 % of ANNNNAAN 8-mers	0.0195 % of ANNNNAAN 8-mers	0.0256 % of ANNNNAAN 8-mers
ACGCAAAA	0.151 % of ANNNNAAN 8-mers	0.0944 % of ANNNNAAN 8-mers	0.277 % of ANNNNAAN 8-mers	0.157 % of ANNNNAAN 8-mers
ATTGAAAG	0.0603 % of ANNNNAAN 8-mers	0.0604 % of ANNNNAAN 8-mers	0.0632 % of ANNNNAAN 8-mers	0.0611 % of ANNNNAAN 8-mers
ACCCTAAG	0.0118 % of ANNNNAAN 8-mers	0.0178 % of ANNNNAAN 8-mers	0.0133 % of ANNNNAAN 8-mers	0.0107 % of ANNNNAAN 8-mers
ATTAAAAT	0.614 % of ANNNNAAN 8-mers	0.636 % of ANNNNAAN 8-mers	0.228 % of ANNNNAAN 8-mers	0.204 % of ANNNNAAN 8-mers
ATTCCAAG	0.045 % of ANNNNAAN 8-mers	0.0512 % of ANNNNAAN 8-mers	0.032 % of ANNNNAAN 8-mers	0.0446 % of ANNNNAAN 8-mers
ACGGTAAT	0.0984 % of ANNNNAAN 8-mers	0.143 % of ANNNNAAN 8-mers	0.0741 % of ANNNNAAN 8-mers	0.109 % of ANNNNAAN 8-mers
ATGGGAAG	0.0652 % of ANNNNAAN 8-mers	0.0696 % of ANNNNAAN 8-mers	0.0683 % of ANNNNAAN 8-mers	0.0735 % of ANNNNAAN 8-mers
ACCGGAAA	0.0271 % of ANNNNAAN 8-mers	0.0236 % of ANNNNAAN 8-mers	0.0265 % of ANNNNAAN 8-mers	0.0281 % of ANNNNAAN 8-mers
AAAGCAAG	0.04 % of ANNNNAAN 8-mers	0.0368 % of ANNNNAAN 8-mers	0.0457 % of ANNNNAAN 8-mers	0.0421 % of ANNNNAAN 8-mers
